The campaign covered roughly 1,500 compounds. About 460 (31%) were called active. Not shown: some 1% with an inconclusive outcome. A selection follows. Measured potencies and affinities stand elsewhere. Values without a mark were called inactive.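 Rule for the calls: active = curve reaches 40% activation over neutral controls at an AC40 no higher than the top valid tested concentration; inconclusive = no clear call, values can overlap the other calls; inactive = signal moving opposite to the expected increase, and the rest.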

This experiment can be described thus: activators of glucose-dependent insulin secretion, dose response, cell-based, INS-1E, Gaussia luciferase, luminescence, cherry-pick, set 2 (AID 977607).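 Note: 0% = median of the plate neutral control wells.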 As to conditions: INS-1E GLuc insulin secretion reporter, 2-3 h, hits give high values; at 35 µM, 100% = signal doubled over neutral wells unless noted.
Take `Cc1cc(Br)c2c(c1)C1(OCCO1)C(=O)N2`: the max activation was -12%.
To `CC(=O)c1cccc(NC2c3ncccc3C(=O)N2Cc2ccco2)c1` (stereo not drawn) belongs 50.6% [at 11 µM, 100% = signal doubled over neutral wells]; to `O=C1c2cccnc2C(Nc2ccc(F)c(Cl)c2)N1Cc1cccs1` (stereo not drawn), -13.1% [at 0.135 µM, 100% = signal doubled over neutral wells]; to `C=CCN1C(=O)CSc2ccc(C(=O)OCC)cc21`, -11.5% [at 3.8 µM, 100% = signal doubled over neutral wells].
To `CCCN(Cc1nnc(-c2ccccc2Cl)o1)C(=O)c1cc2ccccc2o1` belongs -17% [at 11 µM, 100% = signal doubled over neutral wells]; to `Cc1cc(C)cc(N(C(=O)C(F)(F)F)C(C(=O)NC2CCCCC2)c2cccs2)c1` (stereo not drawn), 37.1% [at 0.42 µM, 100% = signal doubled over neutral wells]; to `Cc1ccc(S(=O)(=O)N2CCN(C(=O)COC(=O)c3ccc(O)cc3)CC2)c(C)c1`, -39.9%.
To `N#CC1=C(N)Oc2n[nH]c(-c3ccc(F)cc3)c2C1c1cccnc1` (stereo not drawn) belongs 43%; to `COc1ccc(S(=O)(=O)N(C)CC(=O)Nc2ccc3c(c2)OCCO3)cc1OC`, 41.6% [at 0.0016 µM, 100% = signal doubled over neutral wells]; to `O=C(O)Cc1ccc(NS(=O)(=O)c2ccc3c(c2)OCCO3)cc1`, -23.1% [at 0.0016 µM, 100% = signal doubled over neutral wells].
Consider `O=C(N=C1SC2CS(=O)(=O)CC2N1c1ccc(F)c(Cl)c1)C1CC1` (stereo not drawn), for which the max activation was -16.2% [at 0.046 µM, 100% = signal doubled over neutral wells].
For the compound `Cc1ccc(NC(=O)c2cc(-c3ccccc3O)n[nH]2)cc1C`, the max activation is 17.3%.
With `Cc1cc2nc(-c3ccccc3O)[nH]c2cc1C`, the max activation was -13.8% [at 0.42 µM, 100% = signal doubled over neutral wells].
To `O=C(c1cc(-c2ccc(F)cc2)nc2ccccc12)N1CCN(C2CCS(=O)(=O)C2)CC1` (stereo not drawn) belongs -24.6% [at 0.0016 µM, 100% = signal doubled over neutral wells]; to `CC(=O)c1cccc(N(CC(=O)NC2CCCCC2)C(=O)Cn2nnc(-c3ccccc3)n2)c1`, -24.8% [at 0.0016 µM, 100% = signal doubled over neutral wells].
`CCOc1nc(-c2ccccc2)c2cc(Br)ccc2n1`: the max activation was 13.2%.
Next, `COc1ccc(C(=O)Nc2nnc(-c3ccco3)s2)cc1`: -13.7% [at 0.135 µM, 100% = signal doubled over neutral wells]; `NC(=O)C1CCN(C(=O)CCNS(=O)(=O)c2ccccc2F)CC1`: 14.1% [at 1.2 µM, 100% = signal doubled over neutral wells]; `CCn1cc(C(=O)O)c(=O)c2cc(F)c(N3CCN(C(=S)NC(=O)c4cccc(C)c4)CC3)cc21`: -20.5%.
In the case of `CCOc1ccc(CCNC(=O)COC(=O)c2cccc(N(C)C)c2)cc1OCC`, the max activation was -44%.
For `CC(C)CC(=O)Nc1cccc(-c2nc3ncccc3o2)c1`, the max activation is -18.2% [at 0.0016 µM, 100% = signal doubled over neutral wells].
On to `COc1ccc(S(=O)(=O)N2CCCCC2)cc1NC(=O)C1CCCC1`, for which the max activation is -27.7% [at 0.135 µM, 100% = signal doubled over neutral wells].
Next, `CN1CCN(c2ccc(NC(=O)c3ccc(Oc4ccccc4)cc3)cc2)CC1`: -14.3% [at 0.015 µM, 100% = signal doubled over neutral wells].
Next, `O=C(NCc1ccccc1)c1cccnc1Sc1ccccc1`: 14.4% [at 3.8 µM, 100% = signal doubled over neutral wells]; `CCOCCCn1c(SCc2ccccc2)nnc1-c1ccncc1`: 27.1% [at 1.2 µM, 100% = signal doubled over neutral wells].
As to `CNc1nc(-c2ccccc2)cc(-c2ccccc2)n1`, the max activation is -32.2%.
Next, `CC(C)Cc1nc2n[nH]c(N)c2c2c1COC(C)(C)C2`: 33.4%; `CCCCOc1ccc(SCCCN2CCOCC2)cc1`: -17.1% [at 11 µM, 100% = signal doubled over neutral wells].
As for `CC(=O)Oc1ccccc1C(=O)OCCN=C1NS(=O)(=O)c2ccccc21`, the max activation was -19.1% [at 0.046 µM, 100% = signal doubled over neutral wells].
Next, `CCOC(=O)c1cc(-c2ccc(Cl)s2)nc2c1c(C)nn2C`: 61.3%; `N#Cc1cccnc1Nc1cccc(Cl)c1`: 31.6%.
Next, `CCNC(=O)C1(C)CCCN1C(=O)c1cc(OC)c(OC)c(OC)c1` (stereo not drawn): -19.1% [at 0.135 µM, 100% = signal doubled over neutral wells].
As to `O=C(Nc1cccc(Cl)c1)Nc1nc(-c2ccc(Cl)cc2)cs1`, the max activation was -37.7% [at 11 µM, 100% = signal doubled over neutral wells].
To `CC(=O)Nc1ccc(Nc2nc(-c3c(C)nc4ccccn34)cs2)cc1` belongs -20% [at 11 µM, 100% = signal doubled over neutral wells]; to `Cc1ccc(-c2cc(C(=O)Nc3nn[nH]n3)c3ccccc3n2)c(C)c1`, -12.2% [at 1.2 µM, 100% = signal doubled over neutral wells].
To `Cc1ccc2c(c1)C=CC(C#N)N2C(=O)c1ccccc1` (stereo not drawn) belongs 36.1%; to `O=C(COc1nncc2ccccc12)NCC(F)(F)F`, 25.7%.
To `Cc1ccc(C(OCC(O)CNCc2ccc(F)cc2)c2ccccc2)cc1` (stereo not drawn) belongs 97.1%; to `CCOC(=O)CN1C(=O)[C@]2(OCCC=C[C@H]2C)c2ccccc21`, 33.6%; to `C1CCN(CCCNC2C3CC4CC(C3)CC2C4)C1` (stereo not drawn), -11.8% [at 0.0016 µM, 100% = signal doubled over neutral wells].
On to `CCc1nc2c(nnn2Cc2ccc(F)cc2)c(=O)[nH]1`, for which the max activation is -16% [at 0.42 µM, 100% = signal doubled over neutral wells].
To `COc1ccc(-c2cc(-c3ccco3)[nH]c(=O)c2C#N)cc1OC` belongs -12.7% [at 3.8 µM, 100% = signal doubled over neutral wells]; to `COc1ccc(CC(=O)N2CCc3cc(OC)c(OC)cc3C2)cc1`, 20%; to `O=C(Nc1nnc(CCS(=O)(=O)c2ccc3ccccc3c2)s1)c1cccs1`, -24% [at 0.015 µM, 100% = signal doubled over neutral wells].
Next, `O=C(Nc1ccc(NC(=O)c2cccs2)cc1)c1ccc(Br)o1`: -18.3% [at 0.135 µM, 100% = signal doubled over neutral wells]; `CC1(C)N=C(c2ccccc2)C(c2ccccc2)=N1`: 33.2%; `CCOC(=O)c1cc(-c2ccncc2)nc2c1c(C)nn2-c1ccccn1`: -16.4% [at 0.005 µM, 100% = signal doubled over neutral wells].
Next, `CCOC(=O)Cn1nc(-c2ccccc2)c(-c2ccccc2)nc1=O`: -19.8% [at 0.005 µM, 100% = signal doubled over neutral wells].
For `Cc1ccc(-n2cc(CNCCCn3ccnc3C)c(-c3ccc(F)cc3)n2)cc1`, the max activation is -12.6% [at 1.2 µM, 100% = signal doubled over neutral wells].
Next, `CCOc1ncccc1C(=O)OCC(=O)NCCc1ccc(S(N)(=O)=O)cc1`: -12.8% [at 0.046 µM, 100% = signal doubled over neutral wells]; `COc1ccc(S(=O)(=O)N(C)c2ccc(C(=O)N3CCCC3)cc2)cc1OC`: -12.8% [at 3.8 µM, 100% = signal doubled over neutral wells]; `O=C(O)c1ccc(S(=O)(=O)N2CCC3(CC2)CC(=O)c2ccccc2O3)cc1`: -16.3% [at 1.2 µM, 100% = signal doubled over neutral wells].
With `CCCN1C[C@@H](C)[C@@H](OC)CN(C)C(=O)c2ccc(NC(=O)c3cccc(F)c3)cc2OC[C@H]1C`, the max activation is -15.7% [at 0.005 µM, 100% = signal doubled over neutral wells].
Next, `O=C(Nc1cccc(Cl)c1)c1cnn2cccnc12`: 29.7%.
To `CCc1nc2ccc(C(=O)NCCCN3CCCC3=O)cn2c1N(CCC(C)C)CCN(C)C` belongs -19.8% [at 0.42 µM, 100% = signal doubled over neutral wells]; to `CC(=O)c1cccc(-c2csc3ncnc(Sc4nnnn4C)c23)c1`, -11.8% [at 0.005 µM, 100% = signal doubled over neutral wells]; to `CCN(CC)C(=O)C1(P(=O)(c2ccccc2)c2ccccc2)CCC1`, -17.4% [at 0.42 µM, 100% = signal doubled over neutral wells].
Consider `O=C(c1ccco1)N(Cc1ccc(Cl)cc1)C1CCS(=O)(=O)C1` (stereo not drawn), for which the max activation is 17.8%.
